Normalised cell viability data for 33 compounds are collected here from the supplement of paper PMC6609913.

This experiment has as its system V-C8 (BRCA2-deficient hamster cells). The experiment can be described thus: normalised cell viability (fraction of plate median); higher = more viable cells (less toxic). The conditions noted are these: 5 µM. In a few lines:
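In two screens, library drugs at 5 μM were given for 3 days (screen 1) or 6 days (screen 2) to hamster V-C8 cells without BRCA2 and V-C8 cells with BRCA2 restored, seeded 24 h earlier in 96-well plates. A resazurin assay gave the cell viability readout, expressed as modified robust per cent of sample against the plate median, with triplicate wells averaged.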

Structures can show the parent of a compound that is named as a salt. ± gives the standard deviation of the averaged measurements. The full ranking holds about 1,300 compounds; the median of “normalised cell viability” is about 1, and the lowest 2% start at about 0.14. The full list was thinned out, with the lowest values kept by preference.

`O=C(O)CCNC(=O)c1ccc(/N=N/c2ccc(O)c(C(=O)O)c2)cc1` [Balsalazide Sodium]: the normalised cell viability reads like this: (treatment time: 3 days) 0.973 ± 0.027; (treatment time: 6 days) 0.953 ± 0.13.

As for `Nc1ccn([C@@H]2O[C@H](CO)[C@@H](O)[C@@H]2O)c(=O)n1` [Cytarabine], the normalised cell viability came out at 0.206 ± 0.0091 (treatment time: 3 days) and 0.196 ± 0.022 (treatment time: 6 days).

Turning to `CC(C)NCC(O)COc1ccc(CCOCC2CC2)cc1` (stereo unspecified) [Betaxolol hydrochloride], the normalised cell viability amounted to 0.1577 ± 0.00096 (treatment time: 3 days) and 0.136 ± 0.014 (treatment time: 6 days).

As for `CCC(C)(CN(C)C)OC(=O)c1ccccc1` (stereo unspecified) [Amyleine hydrochloride], the normalised cell viability (treatment time: 3 days) came to 1.074 ± 0.0072 and the normalised cell viability (treatment time: 6 days) is 1.02 ± 0.036.

With `CC(C)NCC(O)COc1ccc(COCCOC(C)C)cc1` (stereo unspecified) [Bisoprolol fumarate], the normalised cell viability by setting is: (treatment time: 3 days) 1.04 ± 0.044; (treatment time: 6 days) 1.16 ± 0.049.

`Cc1cc(NS(=O)(=O)c2ccc(N)cc2)no1` [Sulfamethoxazole]: the normalised cell viability came to 1.02 ± 0.028 (treatment time: 3 days) and 0.959 ± 0.076 (treatment time: 6 days).

Take `CN1CCN(C2=Nc3ccccc3Oc3ccc(Cl)cc32)CC1` [Loxapine succinate]: the normalised cell viability is 1.17 ± 0.063 (treatment time: 3 days) and 1.15 ± 0.03 (treatment time: 6 days).

For `c1ccc(CC2=NCCN2)cc1` [Tolazoline hydrochloride], the normalised cell viability is 1 ± 0.025 (treatment time: 3 days) and 0.98 ± 0.038 (treatment time: 6 days).

For `CC(NCCC(c1ccccc1)c1ccccc1)c1ccccc1` (stereo unspecified) [Fendiline hydrochloride], the normalised cell viability runs as follows: (treatment time: 3 days) 0.197 ± 0.018; (treatment time: 6 days) 0.496 ± 0.16.

On to `CC(C)(O)c1ccccc1CC[C@@H](SCC1(CC(=O)O)CC1)c1cccc(/C=C/c2ccc3ccc(Cl)cc3n2)c1` [Montelukast], for which the normalised cell viability by setting is: (treatment time: 3 days) 1.09 ± 0.11; (treatment time: 6 days) 1.1 ± 0.052.

As for `CCC(Cc1c(I)cc(I)c(N)c1I)C(=O)O` (stereo unspecified) [Iopanoic acid], the normalised cell viability runs as follows: (treatment time: 3 days) 0.999 ± 0.036; (treatment time: 6 days) 1.07 ± 0.033.

As for `Cc1cnc(C(=O)NCCc2ccc(S(=O)(=O)NC(=O)NC3CCCCC3)cc2)cn1` [Glipizide], the normalised cell viability is, setting by setting: (treatment time: 3 days) 1.093 ± 0.0089; (treatment time: 6 days) 1.13 ± 0.034.

As to `Cc1cccc(N(C)C(=S)Oc2ccc3ccccc3c2)c1` [Tolnaftate], the normalised cell viability by setting is: (treatment time: 3 days) 1 ± 0.041; (treatment time: 6 days) 0.983 ± 0.02.

As for `CCc1cccc(CC)c1NC(=O)CN(CC(=O)O)CC(=O)O` [Etifenin], the normalised cell viability is, setting by setting: (treatment time: 3 days) 1.07 ± 0.047; (treatment time: 6 days) 1.04 ± 0.043.

In the case of `CC(C)/N=c1\cc2n(-c3ccc(Cl)cc3)c3ccccc3nc-2cc1Nc1ccc(Cl)cc1` [Clofazimine], the normalised cell viability was 0.148 ± 0.0016 (treatment time: 3 days) and 0.133 ± 0.017 (treatment time: 6 days).

In the case of `C=CCOC(Cn1ccnc1)c1ccc(Cl)cc1Cl` (stereo unspecified) [Enilconazole], the normalised cell viability (treatment time: 3 days) was 0.93 ± 0.04 and the normalised cell viability (treatment time: 6 days) turned out to be 0.943 ± 0.015.

In the case of `COC(=O)C1=C(C)NC(C)=C(C(=O)OCC(C)C)C1c1ccccc1[N+](=O)[O-]` (stereo unspecified) [Nisoldipine], the normalised cell viability by setting is: (treatment time: 3 days) 0.889 ± 0.059; (treatment time: 6 days) 0.894 ± 0.019.

As to `CN1CCN(C(c2ccccc2)c2ccc(Cl)cc2)CC1` (stereo unspecified) [Chlorcyclizine hydrochloride], the normalised cell viability by setting is: (treatment time: 3 days) 0.947 ± 0.019; (treatment time: 6 days) 0.979 ± 0.073.

On to `C#CCN[C@@H]1CCc2ccccc21` [Rasagiline], for which the normalised cell viability was 1.08 ± 0.055 (treatment time: 3 days) and 1.06 ± 0.038 (treatment time: 6 days).

With `Nc1ccn([C@@H]2CS[C@H](CO)O2)c(=O)n1` [Lamivudine], the normalised cell viability came to 0.147 ± 0.0082 (treatment time: 3 days) and 0.139 ± 0.012 (treatment time: 6 days).

As to `Cc1c(N)c(=O)n(-c2ccccc2)n1C` [Ampyrone], the normalised cell viability runs as follows: (treatment time: 3 days) 1.01 ± 0.12; (treatment time: 6 days) 1.06 ± 0.055.

With `Nc1ccn([C@H]2CC[C@@H](CO)O2)c(=O)n1` [Zalcitabine], the normalised cell viability turned out to be 1.02 ± 0.059 (treatment time: 3 days) and 1.04 ± 0.044 (treatment time: 6 days).

Turning to `CC(C)NC[C@@H](O)COc1cccc2ccccc12` [(R)-Propranolol hydrochloride], the normalised cell viability was found to be 0.914 ± 0.085 (treatment time: 3 days) and 1.06 ± 0.085 (treatment time: 6 days).

Take `Clc1ccc(CO/N=C(\Cn2ccnc2)c2ccc(Cl)cc2Cl)c(Cl)c1` [Oxiconazole Nitrate]: the normalised cell viability runs as follows: (treatment time: 3 days) 0.807 ± 0.043; (treatment time: 6 days) 0.898 ± 0.043.

As to `CN(C)CCn1nnnc1SCC1=C(C(=O)O)N2C(=O)[C@@H](NC(=O)Cc3csc(N)n3)[C@H]2SC1` [Cefotiam hydrochloride], the normalised cell viability amounted to 0.996 ± 0.028 (treatment time: 3 days) and 1.12 ± 0.093 (treatment time: 6 days).

`O=C1CN(/N=C/c2ccc([N+](=O)[O-])o2)C(=O)N1` [Nitrofurantoin]: the normalised cell viability runs as follows: (treatment time: 3 days) 0.937 ± 0.025; (treatment time: 6 days) 1.15 ± 0.29.

Turning to `Nc1nc(=S)c2ncn([C@@H]3O[C@H](CO)[C@@H](O)[C@H]3O)c2[nH]1` [Thioguanosine], the normalised cell viability was determined as 0.307 ± 0.013 (treatment time: 3 days) and 0.28 ± 0.017 (treatment time: 6 days).

In the case of `COC(=O)CCc1ccc(OCC(O)CNC(C)C)cc1` (stereo unspecified) [Esmolol hydrochloride], the normalised cell viability reads like this: (treatment time: 3 days) 1.04 ± 0.077; (treatment time: 6 days) 0.939 ± 0.08.

Compound `Clc1ccc(C(Cn2ccnc2)OCc2csc3c(Cl)cccc23)c(Cl)c1` (stereo unspecified) [Sertaconazole nitrate] came in with a normalised cell viability (treatment time: 3 days) of 0.737 ± 0.18 and a normalised cell viability (treatment time: 6 days) of 0.821 ± 0.12.

As for `CN[C@@H]1[C@@H](O)[C@@H](O[C@@H]2[C@@H](O)[C@H](O[C@H]3OC(CN)=CC[C@H]3N)[C@@H](N)C[C@H]2N)OC[C@]1(C)O` [Sisomicin sulfate], the normalised cell viability turned out to be 0.157 ± 0.0072 (treatment time: 3 days) and 0.145 ± 0.0056 (treatment time: 6 days).

As for `COc1cc2nc(N(C)CCCNC(=O)C3CCCO3)nc(N)c2cc1OC` (stereo unspecified) [Alfuzosin hydrochloride], the normalised cell viability runs as follows: (treatment time: 3 days) 0.987 ± 0.056; (treatment time: 6 days) 1.08 ± 0.08.

Consider `O=C1[C@H](CC[C@H](O)c2ccc(F)cc2)[C@@H](c2ccc(O)cc2)N1c1ccc(F)cc1` [Ezetimibe], for which the normalised cell viability turned out to be 1.02 ± 0.093 (treatment time: 3 days) and 1.03 ± 0.022 (treatment time: 6 days).

For the compound `Cc1cc(C2CCCCC2)n(O)c(=O)c1` [Ciclopirox ethanolamine], the normalised cell viability stood at 0.207 ± 0.012 (treatment time: 3 days) and 0.23 ± 0.015 (treatment time: 6 days).
